Counter-ions that a name gives are not always drawn.
Assays:
Assay in all cases: phenotypically active (imaging signature differs from DMSO and reproducible) at any of 0.3-9 uM (binary (1 = active, 0 = inactive)); higher = active
Details in all cases: treatment time: 24 h
[1] = test system: A549-ACTB-RAB5A
How it was run: (§1)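 Cells from fifteen gene-edited reporter lines (A549, HepG2 and WPMY1) were treated for 24 h at 0.3, 1, 3 or 9 µM and imaged live, four wells per condition. Features were normalised per well to solvent control wells. A condition deviated if ≥3 of 4 wells passed the 95th percentile of control Euclidean distances and was reproducible if its median replicate Pearson correlation beat the 95th percentile of non-replicates; phenotypic activity needed both.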

[2] = test system: A549-CANX-COX4
How it was run: as §1

[3] = test system: A549-GM130-SQSTM1
How it was run: as §1

[4] = test system: A549-TP53BP1-CLTA
How it was run: as §1

[5] = test system: A549-TUBA1B-RELA
How it was run: as §1

[6] = test system: HepG2-ACTB-RAB5A
How it was run: as §1

[7] = test system: HepG2-CANX-COX4
How it was run: as §1

[8] = test system: HepG2-GM130-SQSTM1
How it was run: as §1

[9] = test system: HepG2-TP53BP1-CLTA
How it was run: as §1

[10] = test system: HepG2-TUBA1B-RELA
How it was run: as §1

[11] = test system: WPMY1-ACTB-RAB5A
How it was run: as §1

[12] = test system: WPMY1-CANX-COX4
How it was run: as §1

[13] = test system: WPMY1-GM130-SQSTM1
How it was run: as §1

[14] = test system: WPMY1-TP53BP1-CLTA
How it was run: as §1

[15] = test system: WPMY1-TUBA1B-RELA
How it was run: as §1

Measured: phenotypically active

C[C@H](N[C@@H](CCc1ccccc1)C(=O)O)C(=O)N1CCC[C@H]1C(=O)O [enalaprilat]
inactive: [1] 0 | [2] 0 | [3] 0 | [4] 0 | [5] 0 | [6] 0 | [7] 0 | [8] 0 | [9] 0 | [10] 0 | [11] 0 | [12] 0 | [13] 0 | [14] 0 | [15] 0

Cc1cc(/N=N/c2cc(S(=O)(=O)O)c(C)cc2C)c(N)cc1O [Ischemin sodium salt]
inactive: [1] 0 | [2] 0 | [3] 0 | [4] 0 | [5] 0 | [6] 0 | [7] 0 | [8] 0 | [9] 0 | [10] 0 | [11] 0 | [12] 0 | [13] 0 | [14] 0 | [15] 0

Cc1cccc(Nc2cc(Cl)nc(SCC(=O)O)n2)c1C
inactive: [1] 0 | [2] 0 | [3] 0 | [4] 0 | [5] 0 | [6] 0 | [7] 0 | [8] 0 | [9] 0 | [10] 0 | [11] 0 | [12] 0 | [13] 0 | [14] 0 | [15] 0

CC1=C(CC(=O)O)c2cc(F)ccc2/C1=C\c1ccc(S(C)=O)cc1 (stereo not given) [sulindac]
inactive: [1] 0 | [2] 0 | [3] 0 | [4] 0 | [5] 0 | [6] 0 | [7] 0 | [8] 0 | [9] 0 | [10] 0 | [11] 0 | [12] 0 | [13] 0 | [14] 0 | [15] 0

COc1ccc2cc(CCC(C)=O)ccc2c1 [nabumetone]
inactive: [1] 0 | [2] 0 | [3] 0 | [4] 0 | [5] 0 | [6] 0 | [7] 0 | [8] 0 | [9] 0 | [10] 0 | [11] 0 | [12] 0 | [13] 0 | [14] 0 | [15] 0

CC(C)(C)NC[C@H](O)COc1cccc2c1CCCC2=O [levobunolol]
inactive: [1] 0 | [2] 0 | [3] 0 | [4] 0 | [5] 0 | [6] 0 | [7] 0 | [8] 0 | [9] 0 | [10] 0 | [11] 0 | [12] 0 | [13] 0 | [14] 0 | [15] 0

OC(CCN1CCCCC1)(c1ccccc1)C1CC2C=CC1C2 (stereo not given) [biperiden]
inactive: [1] 0 | [2] 0 | [3] 0 | [4] 0 | [5] 0 | [6] 0 | [7] 0 | [8] 0 | [9] 0 | [10] 0 | [11] 0 | [12] 0 | [13] 0 | [14] 0 | [15] 0

C[C@@H](CO)CCC[C@@H](C)[C@H]1CC[C@H]2[C@@H]3CC=C4C[C@@H](O)CC[C@]4(C)[C@H]3CC[C@]12C [27-Hydroxycholesterol]
inactive: [1] 0 | [2] 0 | [3] 0 | [4] 0 | [5] 0 | [6] 0 | [7] 0 | [8] 0 | [9] 0 | [10] 0 | [11] 0 | [12] 0 | [13] 0 | [14] 0 | [15] 0

COc1c(OC2OC(CO)[C@@H](O)[C@H](O)[C@H]2O)cc2c(c1OC)-c1ccc(OC)c(=O)cc1[C@@H](NC(C)=O)CC2 (stereo not given in full) [Colchicoside]
inactive: [1] 0 | [2] 0 | [3] 0 | [4] 0 | [5] 0 | [6] 0 | [7] 0 | [8] 0 | [9] 0 | [10] 0 | [11] 0 | [12] 0 | [13] 0 | [14] 0 | [15] 0

C[C@H](NC(=O)CCc1nc2ccccc2c(=O)[nH]1)c1ccccc1
inactive: [1] 0 | [2] 0 | [3] 0 | [4] 0 | [5] 0 | [6] 0 | [7] 0 | [8] 0 | [9] 0 | [10] 0 | [11] 0 | [12] 0 | [13] 0 | [14] 0 | [15] 0

CCCCCCC(=O)OC1CC(C)(C)NC(C)(C)C1 [TMPH hydrochloride]
inactive: [1] 0 | [2] 0 | [3] 0 | [4] 0 | [5] 0 | [6] 0 | [7] 0 | [8] 0 | [9] 0 | [10] 0 | [11] 0 | [12] 0 | [13] 0 | [14] 0 | [15] 0

CN(C)/N=N/c1[nH]cnc1C(N)=O [dacarbazine]
inactive: [1] 0 | [2] 0 | [3] 0 | [4] 0 | [5] 0 | [6] 0 | [7] 0 | [8] 0 | [9] 0 | [10] 0 | [11] 0 | [12] 0 | [13] 0 | [14] 0 | [15] 0

O=C1NC(=O)C(c2ccccc2)(c2ccccc2)N1 [phenytoin]
inactive: [1] 0 | [2] 0 | [3] 0 | [4] 0 | [5] 0 | [6] 0 | [7] 0 | [8] 0 | [9] 0 | [10] 0 | [11] 0 | [12] 0 | [13] 0 | [14] 0 | [15] 0

Cc1ccnn1-c1ccc(C(=O)N2CCN(S(=O)(=O)c3ccc(Cl)c(C(F)(F)F)c3)CC2)cc1
inactive: [1] 0 | [2] 0 | [3] 0 | [4] 0 | [5] 0 | [6] 0 | [7] 0 | [8] 0 | [9] 0 | [10] 0 | [11] 0 | [12] 0 | [13] 0 | [14] 0 | [15] 0

CN1C(=O)CC[C@H]1c1cccnc1 [(-)-Cotinine]
inactive: [1] 0 | [2] 0 | [3] 0 | [4] 0 | [5] 0 | [6] 0 | [7] 0 | [8] 0 | [9] 0 | [10] 0 | [11] 0 | [12] 0 | [13] 0 | [14] 0 | [15] 0

COC(=O)C1=C(C)NC(C)=C(C(=O)OC(C)C)C1c1cccc2nonc12 (stereo not given) [isradipine]
inactive: [1] 0 | [2] 0 | [3] 0 | [4] 0 | [5] 0 | [6] 0 | [7] 0 | [8] 0 | [9] 0 | [10] 0 | [11] 0 | [12] 0 | [13] 0 | [14] 0 | [15] 0

NC(=O)OCC(COC(N)=O)c1ccccc1 [felbamate]
inactive: [1] 0 | [2] 0 | [3] 0 | [4] 0 | [5] 0 | [6] 0 | [7] 0 | [8] 0 | [9] 0 | [10] 0 | [11] 0 | [12] 0 | [13] 0 | [14] 0 | [15] 0

O=C(NCCO)c1cc(C(=O)NCCO)cc(C(=O)NCCO)c1
inactive: [1] 0 | [2] 0 | [3] 0 | [4] 0 | [5] 0 | [6] 0 | [7] 0 | [8] 0 | [9] 0 | [10] 0 | [11] 0 | [12] 0 | [13] 0 | [14] 0 | [15] 0

CN1[C@@H](CC(=O)c2ccccc2)CCC[C@H]1C[C@H](O)c1ccccc1 [Lobeline alpha (-) hydrochoride]
inactive: [1] 0 | [2] 0 | [3] 0 | [4] 0 | [5] 0 | [6] 0 | [7] 0 | [8] 0 | [9] 0 | [10] 0 | [11] 0 | [12] 0 | [13] 0 | [14] 0 | [15] 0

O=C(O)CCCc1ccccc1 [Sodium 4-Phenylbutyrate]
inactive: [1] 0 | [2] 0 | [3] 0 | [4] 0 | [5] 0 | [6] 0 | [7] 0 | [8] 0 | [9] 0 | [10] 0 | [11] 0 | [12] 0 | [13] 0 | [14] 0 | [15] 0

CC(C)[N+](C)(CCOC(=O)C1c2ccccc2Oc2ccccc21)C(C)C [propantheline]
inactive: [1] 0 | [2] 0 | [3] 0 | [4] 0 | [5] 0 | [6] 0 | [7] 0 | [8] 0 | [9] 0 | [10] 0 | [11] 0 | [12] 0 | [13] 0 | [14] 0 | [15] 0

CC(=O)O[C@H]1C[C@@H]2CC[C@@H]3[C@H](CC[C@@]4(C)[C@H]3C[C@H]([N+]3(C)CCCCC3)[C@@H]4OC(C)=O)[C@@]2(C)C[C@@H]1N1CCCCC1 [vecuronium]
inactive: [1] 0 | [2] 0 | [3] 0 | [4] 0 | [5] 0 | [6] 0 | [7] 0 | [8] 0 | [9] 0 | [10] 0 | [11] 0 | [12] 0 | [13] 0 | [14] 0 | [15] 0
